Assay results as given in PubChem BioAssay AID624330 (Southern Research Specialized Biocontainment Screening …, 2012).
Hit rate of the full screen: of about 340,000 compounds, about 2,100 (0.62%) were called active.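 How the source made its calls: active means first-screen hits whose inhibition reached a set limit at any dose in the follow-up dose series; inconclusive means inhibition above the set first-screen limit but never retested; inactive means the rest.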 These entries were drawn from the full list. Entries with a potency or affinity are not part of this list.

target: Rac GTPase-activating protein 1 (Homo sapiens) (UniProt Q9H0H5); assay: blockers of MgcRacGAP-driven Rac1 GTP hydrolysis – biochemical, ADP Hunter fluorescence, primary and confirmatory, confirmation (AID 624330); conditions: MgcRacGAP-stimulated Rac1 GTP hydrolysis, at 30 µM, active compounds read high, GST-tagged Rac1 F28L mutant substrate;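 further: fluorescence reports GDP produced by GAP-driven GTP hydrolysis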
Sequence (Q9H0H5 whole entry, looked up): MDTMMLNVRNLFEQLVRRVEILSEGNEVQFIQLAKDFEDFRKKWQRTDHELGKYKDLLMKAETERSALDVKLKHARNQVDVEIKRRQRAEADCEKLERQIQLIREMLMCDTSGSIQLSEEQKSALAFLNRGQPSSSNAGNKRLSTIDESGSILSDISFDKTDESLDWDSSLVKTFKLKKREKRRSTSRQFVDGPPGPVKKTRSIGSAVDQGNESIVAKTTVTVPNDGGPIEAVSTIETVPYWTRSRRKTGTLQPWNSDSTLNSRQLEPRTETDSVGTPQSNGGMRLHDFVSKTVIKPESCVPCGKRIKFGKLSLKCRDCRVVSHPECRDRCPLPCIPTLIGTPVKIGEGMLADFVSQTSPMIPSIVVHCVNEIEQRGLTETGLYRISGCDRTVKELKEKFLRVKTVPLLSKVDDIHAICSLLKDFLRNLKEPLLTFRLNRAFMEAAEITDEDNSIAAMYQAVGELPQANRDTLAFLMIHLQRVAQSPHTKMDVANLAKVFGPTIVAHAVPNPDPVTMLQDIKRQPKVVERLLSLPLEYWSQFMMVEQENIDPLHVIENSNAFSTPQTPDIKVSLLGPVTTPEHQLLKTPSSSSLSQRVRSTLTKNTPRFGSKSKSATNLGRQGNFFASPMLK

inhibition, inactive:
CSc1ccccc1NC(=O)CN1CCN(c2ccccn2)CC1 6.87%
COc1ccc2nc(C)cc(N/N=C/c3ccc(F)cc3)c2c1 13.3%
COc1ccc2nc(C)cc(N/N=C/c3ccccc3)c2c1 19.7%
COc1ccccc1/C=N/Nc1cc(C)nc2ccc(C)cc12 14.4%
Cc1ccc2nc(C)cc(N/N=C/c3ccccc3O)c2c1 9.12%
COc1ccc(OC)c(S(=O)(=O)N2CCC3(CC2)CC(=O)c2ccccc2O3)c1 8.64%
O=C(Nc1ccc(C(=O)O)cc1)/C(=C\c1ccc2c(c1)OCO2)NC(=O)c1ccccc1 -1.61%
O=C(COC(=O)c1ccc([N+](=O)[O-])o1)Nc1ccc(N2CCOCC2)cc1 10.6%
O=C(O)c1ccc(N(c2ccccc2)c2ccccc2)cc1 6.47%
C/C(=N\N(c1ccccc1)c1ccccc1)c1ccc(N)cc1 18.1%
O=C(CSc1nc2ccc(NC(=O)CSc3nnnn3-c3ccccc3)cc2s1)Nc1ccccc1 2.46%
CN(C)c1ccc(C(=O)NN2C(=O)c3ccccc3C2=O)cc1 8.64%
CN(C)c1ccc(C(=O)N2CCCC2)cc1 3.64%
C[C@@H]1CN([C@@H](C)CO)C(=O)c2cc(Br)cnc2O[C@H]1CN(C)C(=O)c1ccc2c(c1)OCO2 13.5%
Cc1cccc(NC(=O)CCCN=C2NS(=O)(=O)c3ccccc32)c1C -1.68%
CN(c1ccccc1)c1ccc(/C=N/NC(=O)CC#N)cc1 10.3%
Cc1ccc(N=Cc2ccc(N(C)C)cc2)cc1 3.33%
CCN(CC)c1ccc(C=N/C(C#N)=C(\N)C#N)cc1 6.79%
CCOc1ccc(/C=N/O)cc1 5.7%
NC(=S)N/N=C/c1ccccc1 11.7%
CCN(CC)c1ccc(/C=N/NC(=O)C(O)c2ccccc2)cc1 (stereo not given) 9.04%
CCN(CC)c1ccc(/C=N/NC(=O)CC(C)C)cc1 5.15%
CN(C)c1ccc(C=Nc2ccccc2)cc1 0.89%
Cc1ccc(SCC(=O)n2nc(C)cc2C)cc1 3.7%
CSc1nc(NS(=O)(=O)c2ccc(F)cc2F)nn1C 6.35%
Cc1ccc(S(=O)(=O)N2CCN(C(=O)Cn3nc(C)c([N+](=O)[O-])c3C)CC2)cc1 6.68%
CC(C)Cn1c(N)c(C(=O)COC(=O)COc2cccc(C(F)(F)F)c2)c(=O)n(C)c1=O 6.32%
COC1CC(C)NC(=S)N1 (stereo not given) 12.9%
O=C(Cn1nnc2ccccc21)N/N=C/c1ccco1 10.9%
COc1ccc(NC(=O)c2ccc3c(c2)C(=O)N(CC2CCCO2)C3=O)cc1O (stereo not given) 0.29%
O=C(CSc1nnc(-c2ccco2)n1Cc1ccccc1)NCc1ccccc1 5.14%
O=C(CSc1nnc(-c2ccco2)n1Cc1ccccc1)c1ccccc1 13.1%
O=C(NN=Cc1ccc2c(c1)CCC2)c1ccccc1[N+](=O)[O-] 6.28%
Cc1cc(C)nc(N2N=C(CSc3ccc(Cl)cc3)CC2=O)n1 3.87%
COc1cccc(C(=O)NNC(=O)Cc2csc(N)n2)c1 10.7%
CCn1c(SCC(=O)c2[nH]c(C)c(C(C)=O)c2C)nnc1-c1ccccc1 11.9%
COc1ccc2cc(CN(C)C(=O)CN3C(=O)NC4(CCCC4)C3=O)ccc2c1 20.2%
CNC(=S)Nc1cc2oc3ccccc3c2cc1OC 13.3%
COc1cc2c(cc1NC(=O)CCC(=O)O)oc1ccccc12 17.1%
CCCNC(=S)Nc1cc2oc3ccccc3c2cc1OC 7.43%
COc1ccccc1CC(=O)Nc1cc2oc3ccccc3c2cc1OC 1.63%
NS(=O)(=O)c1ccc(CCNC(=O)c2ccc(Cl)nc2)cc1 4.85%
COC(=O)C[C@@H]1C[C@@H]2c3cc(NC(=O)NC4CCCCC4)ccc3O[C@@H]2[C@H](CO)O1 0.31%
CC(=O)c1ccc(N2CCN(C(=O)c3ccc(-c4ccccc4)cc3)CC2)cc1 6.62%
CN1c2cccc3cccc(c23)N(C)C1c1cccs1 29.9%
CN1c2cccc3cccc(c23)N(C)C1(C)C 17.8%
Cc1[nH]c2ccc(-c3n[nH]c(=S)n3Cc3ccccc3)cc2c1C 10.2%
c1ccc(-c2csc(NNC3=NCCCCC3)n2)cc1 -65.3%
COc1ccc(CNC(=O)c2ccc[nH]2)cc1Cl -1.95%
COc1cc(-c2n[nH]c(=S)n2-c2ccccc2C(F)(F)F)cc(OC)c1OC 0.91%
CCn1c(C)nc2cc(C(=O)N/N=C/c3ccc(N4CCOCC4)cc3)ccc21 9.18%
CCn1c(C)nc2cc(C(=O)N/N=C/c3ccc(O)c(O)c3O)ccc21 -97%
CCn1c(C)nc2cc(C(=O)N/N=C/c3ccccc3)ccc21 12.6%
CCn1c(C)nc2cc(C(=O)N/N=C/c3cccc(OC)c3O)ccc21 15%
CCn1c(C)nc2cc(C(=O)NN=Cc3ccc([N+](=O)[O-])cc3)ccc21 8.03%
CCn1c(C)nc2cc(C(=O)N/N=C/c3ccccc3C)ccc21 4.28%
O=C(O)CCCN1C(=O)c2ccc(Oc3cccc([N+](=O)[O-])c3)cc2C1=O 1.11%
Cc1ccc(OCC(=O)NNC(=O)c2ccco2)c(C)c1 8.22%
O=C(O)[C@H](CSCc1ccccc1)NS(=O)(=O)c1ccc(F)cc1 9.02%
CCCCn1c(SCC(=O)Nc2cc(C)[nH]n2)nc2ccsc2c1=O 9.99%
CCCCn1c(SCC(=O)c2ccccc2)nc2ccsc2c1=O 9.24%
C=CCn1c(SCC(=O)Nc2cc(C)on2)nc2sc(CC)cc2c1=O -5.28%
C=CCn1c(SCC(=O)NC2CC2)nc2sc(CC)cc2c1=O 2.06%
CN(Cc1ccccc1)C(=O)COC(=O)/C=C/c1ccco1 7.88%
Cc1ccc(NC(=O)Cn2nc(C(=O)O)c3ccccc3c2=O)cc1S(=O)(=O)N1CCOCC1 5.1%
COc1ccc2c(C)cc3nncn3c2c1 5.43%
COc1ccc2c(C)cc3nnnn3c2c1 7.23%
Nc1ccn([C@@H]2O[C@H](COS(=O)(=O)O)[C@@H](O)[C@H]2O)c(=O)n1 9.68%
COCC(C)NCc1cc(Br)ccc1OC (stereo not given) 26.2%
COc1cc(CNCc2cccc(OC)c2OC)cc(OC)c1 20.9%
COc1ccccc1CNCc1ccc(OC)c(OC)c1OC 20.1%
COc1cccc(CNCc2cccc(Br)c2)c1OC 24.4%
COc1cccc(CNCc2ccccn2)c1OC 8.4%
COCC(C)NCc1cccc(C)c1 (stereo not given) 5.01%
N#CCCn1cc(C(=O)Nc2ccc(C(=O)O)cc2)c(-c2ccc([N+](=O)[O-])cc2)n1 5.44%
O=C(C(=O)c1ccc(O)cc1)c1ccccc1 3.36%
O=C1Cn2c(nc3ccccc32)-c2ccccc2N1 1.15%
CCCCc1ccc(S(=O)(=O)NCCCN2CCCC2=O)cc1 6.42%
Cc1ccc(Cn2c(CCNc3nc(-c4ccc(Cl)c([N+](=O)[O-])c4)cs3)nc3cc(Cl)c(Cl)cc32)cc1 7.46%
CC(C)(C)OC(=O)C[C@H]1C/C=C\C[C@@H](CC(=O)N[C@@H](CO)Cc2ccccc2)C(=O)NC[C@H](c2ccccc2)OC1=O 2.19%
Cc1cn(C2CC(OC(=O)C(C)C)C(CO)O2)c(=O)[nH]c1=O (stereo not given) 6.43%
O=c1[nH]cn[nH]1 0.25%
CC(CCN(C)C)OC(=O)c1ccc(C(C)c2ccccc2)o1 (stereo not given) 1.78%
Brc1ccc2c(c1)OCCOCCOCCOCCOCCO2 8.26%
Brc1ccc2c(c1)OCCOCCOCCOCCOCCOCCO2 0.25%
Oc1c(Br)cc(Br)cc1C=Nc1ccc2c(c1)OCO2 15.4%
Oc1c(Cl)cc(Cl)cc1C=Nc1ccc2c(c1)OCCO2 4.97%
O=S(=O)(c1ccc(SCc2cccc(Cl)c2)nc1)N1CCCC1 2.55%
CC(=O)c1cccc(OC(=O)C2=CC=CN3CCS(=O)(=O)N=C23)c1 7.32%
COc1ccc2c(c1)c1nc3ccccc3nc1n2Cc1ccc(OC)c(OC)c1 8.38%
COc1cccc(CN(C)C(=O)Nc2cccc(C(F)(F)F)c2)c1OC -4.29%
Brc1ccc(OCc2nnc3n2CCC3)cc1 5.52%
O=C(COc1cccnc1[N+](=O)[O-])N1CCc2ccccc21 0.83%
CCN(CC)c1ccc(-c2c(C#N)c(N)nc(OC)c2C#N)cc1 -1.06%
COc1ccc(N=c2sc3ccccc3n2C)cc1 3.05%
Cn1c(=Nc2ccccc2)sc2ccccc21 4.04%
CCC(=NOCc1ccccc1)C(=O)NNS(=O)(=O)c1ccc(C)cc1 0.04%
Nc1ccc(C(=O)N/N=C/c2cn(Cc3ccccc3)c3ccccc23)cc1 0.58%
O=C(N/N=C/c1cccc(O)c1)c1ccc(-n2cnnn2)cc1 1.77%
COc1cc(C=NNc2nc3c([nH]2)c(=O)n(C)c(=O)n3C)ccc1O 12.7%
COc1ccc(/C=N/NC(=O)c2ccc(-c3ccccc3)cc2)cc1O 25.4%
COc1cc(C(=O)N/N=C/c2ccc(OC(=O)c3ccccc3)c(OC)c2)ccc1O 25.2%
COc1cc(/C=N/Nc2ccccc2C(F)(F)F)ccc1O 20.2%
O=C(N/N=C/c1ccc(F)cc1)c1ccc(-n2cnnn2)cc1 -4.33%
COc1cc(C(=O)N/N=C/c2cn(Cc3cccc(F)c3)c3ccccc23)ccc1O 28.6%
